C diff HTS: C. difficile growth inhibition. Clostridium difficile clinical isolate growth, OD600, 24 h; stronger effect = lower value. growth activity, negative = inhibition, % at 16 µg/mL (by protocol). 0.25% of 86,000 active. AID 1259249;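 active = mean growth activity at or below -80% and every replicate also at or below -80%; inconclusive = mean at or below -80% but some replicate above -80%; inactive = mean growth activity above -80%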;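 note: 0% = DMSO wells and -100% = levofloxacin 16 µg/mL wells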
T cruzi growth-1: T. cruzi proliferation inhibition; 5.9% of 77,000 active; inhibition, % at 8.34 µM; T. cruzi beta-gal in NIH3T3, GalScreen luminescence, 90 h; AID 624255;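 active = mean inhibition above about 93%, with at least 55% of replicates each passing it, limit read from the data, passing the limit was not always enough; inconclusive = only one of those two conditions holds; inactive = neither condition holds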
Pf Dd2 inh: inhibitors of Plasmodium falciparum Dd2 growth | activity change, % at 10 µM | 2.3% of 94,000 active | P. falciparum Dd2 growth, SYBR Green, 72 h; stronger effect = lower value | AID 1159554; in the data active = activity change below about -80%; inconclusive = no clear call, values can overlap the other calls
T cruzi growth-2: inhibitors of T. cruzi proliferation; shares compounds with T cruzi growth-1; T. cruzi beta-gal in NIH3T3, GalScreen luminescence, 90 h; inhibition, % at 8.35 µM; 72% of 5,600 active; AID 651739;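 active = mean replicate inhibition above about 95% and at least 55% of replicates individually reaching it, limit read from the data; inconclusive = only one of the two criteria is met; inactive = neither criterion is met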
T cruzi growth-3: blocks T. cruzi growth in NIH3T3 host cells. 21% of 5,600 active. AID 651740. shares compounds with T cruzi growth-1. inhibition, % at 2.09 µM. T. cruzi beta-gal in NIH3T3, GalScreen luminescence, 90 h;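 active = mean inhibition above about 95%, with at least 55% of replicates also reaching it, limit read from the data; inconclusive = meets just one of the two conditions; inactive = meets neither condition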;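 note: plate controls were neutral control median for no effect and positive control median for full effect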
3T3 cytotox: cytotoxicity in mouse NIH/3T3 fibroblasts | shares compounds with T cruzi growth-1 | NIH/3T3 viability, CellTiter-Glo ATP luminescence, 90 h | cytotoxicity (signal decrease), % at 8.35 µM | 14% of 5,600 active;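 active = mean signal decrease across replicates above about 35% based on untreated-well scatter, with enough replicates individually passing, limit read from the data; inconclusive = no rule stated though some were filed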;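 note: 0% = median of neutral control wells and 100% = median of positive control wells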
NIH3T3 tox 2: NIH/3T3 (mouse) viability loss. shares compounds with T cruzi growth-1. NIH/3T3 viability, CellTiter-Glo ATP luminescence, 90 h. inhibition, % at 24.9 µM. 56% of 5,600 active. AID 651744;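 active = mean loss of cell viability signal at or above a set limit, and enough replicates individually reaching it; inconclusive = meets only the mean limit or only the replicate share; inactive = meets neither condition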;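 note: 0% = median of neutral control wells and 100% = median of positive control wells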
An asterisk follows results filed as active; ? = inconclusive; nt = no result shown. Only some compounds are listed: those with a hit (about 6.7% of all), similar ones and a draw of the others.

SMILES	C diff HTS	T cruzi growth-1	Pf Dd2 inh	T cruzi growth-2	T cruzi growth-3	3T3 cytotox	NIH3T3 tox 2
C[C@@H]1CN([C@H](C)CO)C(=O)c2cccc(NC(=O)Nc3ccc(F)cc3)c2O[C@H]1CN(C)Cc1ccc(C(=O)Nc2ccccc2N)cc1	5	nt	-78	nt	nt	nt	nt
C[C@@H]1CN([C@@H](C)CO)S(=O)(=O)c2ccc(C3=CCCCC3)cc2O[C@H]1CN(C)Cc1ccccc1F	6	nt	-57	nt	nt	nt	nt
C[C@H]1CN([C@@H](C)CO)S(=O)(=O)c2ccc(C#Cc3ccc(F)cc3)cc2O[C@H]1CN(C)S(=O)(=O)c1ccc(F)cc1	4	107*	-22	105*	?	8	1
C[C@H]1CCCCO[C@H](CN(C)S(=O)(=O)c2ccc(Cl)cc2)[C@@H](C)CN([C@@H](C)CO)C(=O)c2cc(NS(=O)(=O)c3cn(C)cn3)ccc2O1	-5	46	-55	nt	nt	nt	nt
C[C@H](CO)N1C[C@H](C)[C@H](CN(C)C)Oc2cc(C#Cc3ccccn3)ccc2S1(=O)=O	3	nt	15	nt	nt	nt	nt
C[C@H]1CN([C@@H](C)CO)C(=O)c2cc(C3=CCCCC3)cnc2O[C@@H]1CN(C)Cc1ccccc1C(=O)O	-5	108*	-7	23	6	9	-24
O=C(Nc1cccc(F)c1)N1CCCCN2[C@@H](CO)[C@H](c3ccc(-c4ccccc4F)cc3)[C@@H]2C1	47	110*	-30	99*	85	82*	107*
CN1C(=O)c2cc(NC(=O)C3CCC3)ccc2OC[C@H]2O[C@H](CC(=O)NCC3CCCCC3)CC[C@@H]21	2	nt	-2	nt	nt	nt	nt
CC(C)CC#Cc1ccc([C@H]2[C@H]3CN(C(=O)NC4CCCC4)CCCCN3[C@H]2CO)cc1	8	?	-6	110*	51	9	104*
COc1ccc(C#Cc2ccc3c(c2)[C@H]2[C@H](CCN2C(=O)C2CC2)[C@H](CO)N3)cc1	-11	104*	-46	110*	67	0	41*
CC=Cc1ccc2n(c1=O)C[C@H]1[C@H](CO)[C@@H](C(=O)NCc3ccccn3)[C@@H]2N1CCC (mixture of isomers)	-7	108*	-1	110*	21	-5	5
CCC(=O)Nc1ccc2c(c1)C(=O)N(C)[C@H]1CC[C@H](CC(=O)Nc3cccc(OC)c3)O[C@@H]1CO2	-3	-2	0	nt	nt	nt	nt
CC(C)(C)[S@](=O)N1Cc2cc(C(=O)NCCc3ccncc3)nc(-c3cccc(-c4ccc(C#N)cc4)c3)c2[C@@H]1CCO	nt	97*	-74	112*	91	46*	39*
O=S(=O)(c1ccccc1F)N1C[C@H]2[C@@H](c3ccccc31)[C@@H](CO)N2Cc1ccc2c(c1)OCO2	-6	99*	-26	103*	100*	25	-15
C[C@H]1CCCCO[C@@H](CN(C)C(=O)Nc2ccc3c(c2)OCO3)[C@@H](C)CN([C@@H](C)CO)C(=O)c2cc(NC(=O)Nc3ccc(C(F)(F)F)cc3)ccc2O1	6	82	-59	nt	nt	nt	nt
CC(C)NC(=O)N1[C@H](C#N)[C@H](c2ccc(-c3ccc(F)cc3)cc2)[C@@H]1CO	13	?	?	96*	109*	3	15
Cc1noc(C)c1NC(=O)N1C[C@@H](O)COC[C@H]2O[C@H](CC(=O)NCC3CC3)CC[C@@H]21	-1	101*	nt	36	31	-11	-14
COc1ccccc1-c1cnc2c(c1)C(=O)N([C@@H](C)CO)C[C@@H](C)[C@@H](CN(C)C(=O)CC1CC1)O2	8	-38	25	nt	nt	nt	nt
CC(=O)N(C)C[C@H]1Oc2cc(-c3ccccc3C)ccc2S(=O)(=O)N([C@@H](C)CO)C[C@H]1C	6	81	11	nt	nt	nt	nt
CO[C@@H]1CN(C)C(=O)c2cc(NC(=O)c3ccccc3)ccc2OC[C@H](C)N(C)C[C@@H]1C	0	-13	10	nt	nt	nt	nt
COCCNC(=O)C[C@@H]1C[C@@H]2c3cc(NC(=O)NC4CCCCC4)ccc3O[C@@H]2[C@H](CO)O1	nt	-12	-2	nt	nt	nt	nt
CO[C@H]1CN(C)C(=O)c2cc(NC(=O)C3CC3)ccc2OC[C@H](C)N(CCC(F)(F)F)C[C@H]1C	nt	57	-17	nt	nt	nt	nt
C[C@@H]1CCCCO[C@H](CN(C)S(C)(=O)=O)[C@H](C)CN([C@H](C)CO)C(=O)c2cc(N(C)C)ccc2O1	-3	47	-19	nt	nt	nt	nt
O=C(NCc1ccc(F)cc1)[C@H]1[C@H](CO)[C@H]2Cn3c(cccc3=O)[C@@H]1N2C(=O)Cc1ccccn1	-6	70	nt	nt	nt	nt	nt
CN1c2ccc(Br)cc2[C@@H]2[C@@H](CCN2C(=O)C2CCCCC2)[C@@H]1CO	61	23	7	nt	nt	nt	nt
SMILES	C diff HTS	T cruzi growth-1	Pf Dd2 inh	T cruzi growth-2	T cruzi growth-3	3T3 cytotox	NIH3T3 tox 2
CCC(=O)N[C@@H]1C=C[C@H](CC(=O)NCc2cc(F)cc(F)c2)O[C@H]1CO	nt	4	23	nt	nt	nt	nt
O=C(NCC[C@H]1CC[C@H](NC(=O)c2ccccc2F)[C@H](CO)O1)c1ccc2c(c1)OCO2	nt	-15	11	nt	nt	nt	nt
CCCN(C)C[C@@H]1OCCCC[C@@H](C)Oc2ccc(NC(=O)Nc3ccc(F)cc3)cc2C(=O)N([C@H](C)CO)C[C@H]1C	10	93	19	nt	nt	nt	nt
CNC[C@H]1Oc2cc(C#CC3CCCC3)ccc2S(=O)(=O)N([C@@H](C)CO)C[C@@H]1C	1	-56	-48	nt	nt	nt	nt
CC(C)CC#Cc1ccc2c(c1)O[C@@H](CN(C)S(=O)(=O)c1ccc(F)cc1)[C@@H](C)CN([C@@H](C)CO)S2(=O)=O	6	nt	-53	nt	nt	nt	nt
CCS(=O)(=O)N1CCCCN2[C@H](CO)[C@H](c3ccc(-c4ccc(C#N)cc4)cc3)[C@@H]2C1	1	55	-39	nt	nt	nt	nt
C[C@H]1CN([C@@H](C)CO)C(=O)Cc2cc(NC(=O)Cc3ccccc3)ccc2O[C@H]1CN(C)Cc1ccc(C(F)(F)F)cc1	7	105*	6	108*	67	14	104*
C[C@@H]1CCCCO[C@H](CN(C)S(=O)(=O)c2cccs2)[C@@H](C)CN([C@@H](C)CO)C(=O)c2cc(NS(=O)(=O)c3ccccc3)ccc2O1	-8	86	-77	nt	nt	nt	nt
C[C@H](NC(=O)C[C@@H]1CC[C@H](NC(=O)Cc2ccccn2)[C@H](CO)O1)c1ccccc1	nt	2	-2	nt	nt	nt	nt
Cc1cccc(S(=O)(=O)N2CCCCN3[C@H](CO)[C@@H](c4ccc(C#C[C@H](C)O)cc4)[C@H]3C2)c1	7	?	-24	80	25	9	33*
Cc1ccc(-c2ccc3c(c2)O[C@H](CN(C)Cc2ccc(C(=O)O)cc2)[C@@H](C)CN([C@H](C)CO)S3(=O)=O)cc1	-4	61	-30	nt	nt	nt	nt
CCCNC(=O)N(C)C[C@H]1Oc2cc(C#Cc3cccc(F)c3)ccc2S(=O)(=O)N([C@@H](C)CO)C[C@@H]1C	-16	116*	-40	112*	49	-4	66*
Cc1cccc(S(=O)(=O)N2CCCCN3[C@H](CO)[C@H](c4ccc(-c5cccnc5)cc4)[C@@H]3C2)c1	1	24	-19	nt	nt	nt	nt
